Compound activity from PubChem BioAssay.
ELG1 genotoxic: induces genotoxicity in HEK293T cells with luciferase-tagged ELG1. hit rate 1.3% among 330,000. AID 504466. HEK293T ELG1-luciferase reporter, luminescence, 16 h. Potency, µM (titrated, usually from 46 µM), without a hit: at the highest dose activity change, positive = activation, hits mostly activators; also: % of control where 0% means no effect; nearly all actives have a fitted effect of over 60% in size
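Genotoxicity was scored as increased ELG1-luciferase reporter signal, measured by ONE-Glo luminescence (30 min, room temperature). Compound or vehicle exposure of the HEK293T reporter cells lasted 16 hr at 37°C.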
NPC1 prom act: activators of NPC1 promoter. Huh7 NPC1 promoter luciferase reporter, 24 h. Potency, µM (titrated, usually from 9.22 µM), for the others: at the top dose activation, actives largely listed as activators. hit rate 2.4% among 320,000; also: % of control where 0% means no effect; nearly all actives have a fitted effect of over 60% in size
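Huh7 reporter cells (NPC1 promoter driving luciferase) are dosed with compound for 24 h at 37 °C, 5% CO2; luciferase detection reagent is then added and luminescence measured after 10 min at ambient temperature.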
Rab9 promoter act: activators of Rab9 promoter; Huh7 Rab9 promoter-luciferase reporter, luminescence, 24 h; Potency, µM (highest dose often 9.22 µM), for the others: top-dose activation, negative = inhibition, usual class: activators; hit rate 2.8% among 320,000; also: % of control where 0% means no effect; nearly all actives have a fitted effect of over 60% in size
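Huh7 cells stably carrying a Rab9 promoter-luciferase reporter, 1500 cells per well in OP-MEM I with 10% FBS, treated with compound 24 hours at 37C. Luciferase activity read by luminescence after 10 minutes with Amplite reagent.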
SMN2 splice enh: increases expression of the SMN2 splice variant. HEK293 SMN2-luciferase splicing reporter, luminescence, 30-36 h. Potency, µM (titrated, usually from 46.1 µM), inactives show at the highest dose activity change, positive = activation, usual class: activators. hit rate 2.8% among 210,000; also: % of control where 0% means no effect; nearly all actives have a fitted effect of over 55% in size
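qHTS luciferase splicing reporter: luminescence rises when SMN2 exon 7 is included in transfected HEK293 cells. Compound exposure lasted 30-36 h at 37C, with 4.5 mM final sodium butyrate as control, followed by a ONE-Glo read.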
Luc counter: counter-screen: inhibitors of Kinase-Glo firefly luciferase; Kinase-Glo luciferase, ATP luminescence, 8 min; Potency, µM (series often up to 38.3 µM), for inactives: at the highest dose activity change, negative = inhibition, hits mostly inhibitors; hit rate 0.28% among 200,000; AID 1379; also: % is scaled to controls: 0 for no effect and ±100 for the full control effect; nearly all actives have a fitted effect of over 60% in size
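Inhibition of Kinase-Glo luciferase light generation was assessed at 10 uM ATP in pH 7.2 imidazole buffer, with luminescence measured after eight minutes at ambient temperature.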
FLuc counter: firefly luciferase modulation, counter-screen for miR-21 project; AID 588342; hit rate 6.9% among 360,000; purified FLuc, Km substrates, luminescence inhibition; Potency, µM (highest dose often 57.5 µM), inactives show at the highest dose activity change, negative = inhibition, actives largely listed as inhibitors;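 also: plate controls were vehicle for no effect and reference inhibitor for full effect; nearly all actives have a fitted effect of over 55% in size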
Target sequence (P08659 whole entry, looked up): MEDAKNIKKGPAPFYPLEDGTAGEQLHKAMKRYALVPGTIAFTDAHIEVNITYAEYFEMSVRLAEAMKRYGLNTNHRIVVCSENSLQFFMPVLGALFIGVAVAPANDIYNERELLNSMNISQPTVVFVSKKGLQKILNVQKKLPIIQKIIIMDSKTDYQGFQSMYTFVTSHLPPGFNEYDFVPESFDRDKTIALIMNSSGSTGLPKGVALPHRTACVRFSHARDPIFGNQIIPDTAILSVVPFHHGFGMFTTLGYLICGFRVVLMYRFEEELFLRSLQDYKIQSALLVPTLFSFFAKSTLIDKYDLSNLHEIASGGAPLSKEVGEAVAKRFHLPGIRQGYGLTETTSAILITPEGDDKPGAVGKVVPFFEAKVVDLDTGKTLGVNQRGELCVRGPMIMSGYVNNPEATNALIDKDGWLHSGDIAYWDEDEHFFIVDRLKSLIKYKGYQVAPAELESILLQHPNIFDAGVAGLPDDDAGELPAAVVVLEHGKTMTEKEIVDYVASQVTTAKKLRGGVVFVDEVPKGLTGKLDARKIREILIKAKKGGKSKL
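Purified P. pyralis luciferase, 10 nM final, with Km-level 10 uM D-luciferin and 10 uM ATP in 50 mM Tris acetate pH 7.5, 10 mM Mg acetate, 0.01% Tween-20, 0.05% BSA; 6-point qHTS titration about 60 µM downward; luminescence read.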
Active calls of the source: *; ? = inconclusive; / = no result given; [ ] = another dose, or the depositor's remark. Hits are enriched below; roughly 7.3% of the tested compounds scored in any of these assays. Calls follow the shape of the dose curve; as a rule, active = well fitted curve in the direction sought with a large enough effect; inconclusive = small, poorly fitted or top-dose-only effect, or another doubt; inactive = no such curve, though single readings can be large; an effect the other way counts as inactive or inconclusive. Potency is read from the fitted curve at half-maximal effect.

SMILES	ELG1 genotoxic	NPC1 prom act	Rab9 promoter act	SMN2 splice enh	Luc counter	FLuc counter
COc1ccccc1N1CCN(C(=O)CSc2ncccc2-c2nc3ccccc3[nH]2)CC1	4.2%	0.4%	1.4%	-35.5%	13.8%	23.9µM*
COc1ccc(CCNC(=O)c2nc(SCc3ccccc3F)ncc2Cl)cc1OC	/	/	/	-8.9%	/	-14.2%
CN(C)c1ccc(-c2nc3cnccn3c2Nc2ccc3c(c2)OCCO3)cc1	17.6%	?	?	/	/	10.7µM*
COc1ccccc1N1CCN(C(=O)c2cnn(-c3cccc(Cl)c3)c2C2CCN(C(=O)OC(C)(C)C)CC2)CC1	/	/	/	/	/	2.2%
CCOc1ccc(CCNC(=O)c2cc3c(=O)n(CC)c4ccccc4c3s2)cc1OCC	/	/	/	8.6%	/	-7.8%
CCN(CC)C(=O)c1c(-c2ccccc2)c(-c2ccccc2)nn(C)c1=O	/	/	/	-3.4%	/	-6.2%
O=C(Nc1cccc(/C=C/c2ccccn2)c1)c1cc(Cl)ccn1	?	?	2.82µM*	/	/	19µM*
Cc1ccc(NC(=O)CC2Oc3ccccc3NC2=O)cc1C (stereo not given)	/	/	/	-7.1%	/	7.8%
Cc1ccc(-c2nc(CCNC(=O)C(=O)Nc3ccc(C)c(C)c3)cs2)cc1	/	/	/	/	/	0.5%
CCCN(C(=O)CCc1nc(-c2ccc(OC)cc2)no1)c1ccccc1F	/	/	/	-14.6%	/	-4.5%
O=C(O)c1ccc(N/N=C/c2ccc(F)c(F)c2)cc1	5.17µM*	0.316µM*	0.316µM*	1.41µM*	-8.3%	1.69µM*
Cc1cc(C)nc(NC(=O)c2cc(-c3ccc4c(c3)OCO4)nc3ccccc23)c1	-9.0%	-1.5%	-2.6%	/	/	?
O=C(c1cccc(F)c1)N1CCN(C(=O)c2cc(-c3ccc(Cl)cc3Cl)on2)CC1	-5.2%	0.5%	-3.1%	/	1.9%	10.7µM*
O=C(Nc1ccc2c(c1)CCC2)c1ccc(Cl)nc1	?	15.1%	?	?	-0.7%	12µM*
C=CCn1c(SCC(=O)NC(N)=O)nnc1-c1cc2c(s1)CCC(CC)C2 (stereo not given)	-1.5%	-4.3%	-0.6%	-29.8%	2.4%	?
c1ccc(-c2nnc3ccc(N4CCCC4)nn23)cc1	-22.7%	-1.5%	-0.6%	-1.9%	1.6%	1.5%
S=C(NC1CCCCC1)c1ccc2c(c1)OCO2	11.5%	24.2%	24.9%	18.8%	-0.4%	8.49µM*
CCOc1ncccc1C(=O)OCC(=O)c1ccccc1	-0.8%	-2.8%	-2.9%	9.1%	-8.6%	?
Cc1ccccc1NC(=O)Nc1ccc(C(F)(F)F)cc1	1.5%	22.9%	2.24µM*	/	-0.4%	2.39µM*
COc1ccc(NC2=C(NC(C)=O)C(=O)c3ccccc3C2=O)cc1	-6.0%	-0.7%	-0.9%	/	/	-21.0%
N#CC(=C1CCCC1)c1nc(-c2ccccc2O)cs1	3.66µM*	2.82µM*	3.55µM*	?	?	1.35µM*
O=C(CSc1nnnn1-c1ccccc1)NC(=O)Nc1ccc2c(c1)OCCO2	?	?	?	?	0.4%	19µM*
COc1ccc(NC(=O)CSc2n[nH]c(-c3ccccc3)n2)cc1S(N)(=O)=O	2.4%	-4.8%	2.1%	/	/	12µM*
CCc1ccc(-n2nc3cc(C)c(NC(=O)c4ccccc4C)cc3n2)cc1	/	/	/	11.0%	/	?
C=CCN1C(=O)C(CC(C)C)NC1=S (stereo not given)	/	/	/	/	1.2%[39.9 µM]	/
Cc1ccc(NC(=O)Cn2c(=O)n(Cc3ccccc3)c(=O)c3c2c2cc(C)ccc2n3C)cc1	/	/	/	/	/	0.2%
Cc1cccc(NC(=O)/C=C/c2cccs2)n1	?	2.82µM*	2.51µM*	3.16µM*	12.6µM*	4.78µM*
Cc1ccc(-c2cc(=O)[nH][nH]2)c(C)c1	-3.4%	0.8%	-10.0%	11.8%	2.9%	-0.3%
